# Measured values taken from PubChem BioAssay AID777 (Sanford-Burnham Center for Chemical Genomics, 2007).
# The campaign covered roughly 96,000 compounds. About 19,000 (20%) were called active.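 How the source made its calls: active means blocking of liver enzyme CYP2C9 beyond about 50% at 5 µM (limit read from the data); inactive means the rest.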 Only a sample is shown.
# Target: Cytochrome P450 2C9 (Homo sapiens) (UniProt P11712)
# Test: blockers of cytochrome P450 2C9 activity – biochemical, luminescence, ADME assay, primary screen (AID 777)
# Conditions: CYP2C9 Supersomes, luciferin-H conversion, at 5 µM, hits give high values
# Cytochrome P450 2C9 (Homo sapiens), sequence (P11712 whole entry, looked up): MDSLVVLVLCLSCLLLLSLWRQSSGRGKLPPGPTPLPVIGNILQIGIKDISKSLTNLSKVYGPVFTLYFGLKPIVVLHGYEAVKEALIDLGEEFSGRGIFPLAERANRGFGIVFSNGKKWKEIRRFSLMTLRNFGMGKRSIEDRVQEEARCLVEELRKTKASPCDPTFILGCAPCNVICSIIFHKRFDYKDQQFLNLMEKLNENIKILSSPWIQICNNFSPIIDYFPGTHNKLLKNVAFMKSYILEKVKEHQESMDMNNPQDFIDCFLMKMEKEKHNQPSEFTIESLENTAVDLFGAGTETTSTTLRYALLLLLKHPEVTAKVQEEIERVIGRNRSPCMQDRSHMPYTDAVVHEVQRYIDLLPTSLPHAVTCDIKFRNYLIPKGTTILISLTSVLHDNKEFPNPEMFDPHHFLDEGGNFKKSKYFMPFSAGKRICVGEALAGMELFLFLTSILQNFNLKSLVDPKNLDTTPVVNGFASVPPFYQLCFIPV
row,SMILES,inhibition
1,CCOC(=O)C1=C(C)NC(C)=C(C(=O)OCC)C1c1ccccn1,94.2% (active)
2,CC(=O)N1CSCC1C(=O)O (stereo not given),6.7% (inactive)
3,Cc1ccc(N2CCN(c3ccc(C)cc3)C2c2ccccn2)cc1,1.3% (inactive)
4,c1ccc(Nc2nc(-c3ccncc3)cs2)nc1,92.9% (active)
5,COc1ccc(OCc2ccc(-c3nc4ccccc4c(=O)n3N)o2)cc1,45.5% (inactive)
6,O=C(Nc1ccc(Br)c2cccnc12)c1ccc(Cn2cc([N+](=O)[O-])cn2)o1,-72.9% (inactive)
7,Cc1ccc2cc(C#N)c(SCC(=O)NCC3CCCO3)nc2c1C (stereo not given),-3.8% (inactive)
8,CCSC1=C(C#N)C(=O)n2c1cc1c2CCCC1,-14.3% (inactive)
9,CN1CCN(CC(=O)C23CC4CC(CC(C4)C2)C3)CC1,5.7% (inactive)
10,CC(NC(=O)c1ccco1)C(=O)Nc1nc(-c2ccccn2)cs1 (stereo not given),9.7% (inactive)
11,CSCCC(NC(=O)c1ccco1)C(=O)OCC(=O)Nc1ncc(Cl)c(C)c1Cl (stereo not given),24.2% (inactive)
12,COc1ccc(-c2nc3n(c2Br)CCC3)cc1,2.9% (inactive)
13,Cc1ccc(S(=O)(=O)n2nc(OC(=O)C(C)(C)C)cc2N)cc1,50.4% (active)
14,O=C(Nc1ccc2oc(-c3ccc4ccccc4c3)nc2c1)c1cccs1,27.5% (inactive)
15,O=C(CS(=O)(=O)Cc1ccccc1)NCC1CCCO1 (stereo not given),-17.4% (inactive)
16,CCCCNC(=O)c1onc(CSc2cccc(OC)c2)c1C(=O)O,82.5% (active)
17,O=S(=O)(NCC1OCCc2ccccc21)c1ccccc1 (stereo not given),3% (inactive)
18,CC12c3ccccc3C(c3ccccc31)C1C(=O)N(Cc3cccnc3)C(=O)C12 (stereo not given),20.2% (inactive)
19,NC(=NC(=O)c1ccccc1)N1CCOCC1,4.1% (inactive)
20,CCn1c(SCC(=O)Nc2ccc(OC)c(OC)c2)nnc1-c1c[nH]c2ccccc12,93.3% (active)
21,O=C(CN1CCN(C2CCCCC2)CC1)Nc1ccccc1N1CCCCC1,-1.6% (inactive)
22,CCc1ccc(NC(=O)CSc2nc3ccccc3c(=O)n2CCN2CCOCC2)cc1,47.5% (inactive)

row,SMILES,inhibition
1,O=C(OCC(=O)c1cccs1)C1=COCCO1,0.5% (inactive)
2,CCn1c(SCC(=O)Nc2cc(C)ccc2C)nnc1-c1cnccn1,1.2% (inactive)
3,Cc1nc2c(C(=O)NCc3ccc4c(c3)OCO4)c[nH]n2c(=O)c1Cc1ccccc1F,93.4% (active)
4,Cc1ccc(C)c(NS(=O)(=O)c2cc(Br)cnc2N)c1,63.5% (active)
5,CC1(C)COC(c2cccn2Cc2ccccc2Cl)=N1,13.6% (inactive)
6,COC(=O)Nc1ccc(S(=O)(=O)N2CCN(CCN3C(=O)C4C5C=CC(C5)C4C3=O)CC2)cc1 (stereo not given),19.6% (inactive)
7,COc1ccc(-c2nnc(SCC(=O)NC3CCCCC3)o2)cc1OC,7% (inactive)
8,CC(=O)c1cnn(-c2cc(Oc3ccc(F)cc3)ncn2)c1C,42.5% (inactive)
9,CCC(C(=O)Nc1ncccn1)(C(F)(F)F)C(F)(F)F,-8.6% (inactive)
10,Cc1nc2nc(COc3ccccc3)[nH]n2c(=O)c1C,1.1% (inactive)
11,COc1ccccc1NC(=O)[C@H](COCc1ccccc1)NC(=O)OC(C)(C)C,51.7% (active)
12,CCOc1ccc(OCC)c(NC(=O)C(NS(=O)(=O)c2ccc3c(c2)oc(=O)n3C)C(C)C)c1 (stereo not given),17.9% (inactive)
13,CC(C)=C1SC(N2CCN(c3cccc(C)c3)CC2)=NC1=O,-36.8% (inactive)
14,CN(C)c1ccc(NC(=O)c2ccncc2)c2ccccc12,43.9% (inactive)
15,CC(C)NC(=O)CCCn1c(=S)[nH]c2cc3c(cc2c1=O)OCO3,12.3% (inactive)
16,O=P(O)(CP(=O)(c1ccccc1)c1ccccc1)c1ccccc1O,-5.8% (inactive)
17,Cc1cc(NC(=O)CN2CCCC(C)C2)n(-c2nc3ccccc3s2)n1 (stereo not given),22.2% (inactive)
18,CCCOc1ccc(C2NC(=O)NC(c3ccccc3)=C2C(C)=O)cc1OCC (stereo not given),37.3% (inactive)
19,O=C(CNC(=O)Cc1ccccc1)NCC(=O)OCC(=O)c1ccccc1Cl,-33.1% (inactive)
20,Cc1[nH]c(=O)c(C(=O)/C=C/c2ccccc2)c2c1CCCC2,-14.6% (inactive)
21,O=c1[nH][nH]c(C(F)(F)F)c1C=NCc1ccccc1Cl,55.5% (active)
22,CCCc1ccc(OCC(=O)NNC(=S)NC(=O)c2ccco2)cc1,65.8% (active)

row,SMILES,inhibition
1,Cn1c(-c2ccco2)nc2cc3ccccc3cc21,26.1% (inactive)
2,CSc1ccccc1-c1nnc(-c2ccc(Cl)cc2)o1,-19.4% (inactive)
3,CCN1C(=O)c2cccc3c(N)ccc1c23,7.7% (inactive)
4,Cc1ccc(S(=O)(=O)Nc2nc3ccccc3nc2N2CCc3ccccc3C2)cc1,96% (active)
5,CSc1ccc(S(=O)(=O)NC2CCCCC2)cc1,17.8% (inactive)
6,CCCc1ccc(OCc2ccc(C(=O)N/N=C/c3cccc([N+](=O)[O-])c3)o2)c(OC)c1,-10.7% (inactive)
7,COc1cc(N=Cc2c(O)[nH]c3ccccc23)cc(OC)c1OC,66% (active)
8,COc1cc(Cl)c(C)cc1NC(=O)CSc1nnc(-c2ccco2)n1CC(C)C,82.6% (active)
9,Cc1ccc(CNC(=O)c2ccccc2CCc2ccccc2)cc1,29.1% (inactive)
10,O=c1nc2s/c(=C\c3ccco3)c(=O)n2nc1Cc1ccccc1,-5.6% (inactive)
11,O=C(CCCN1C(=O)CSc2ncccc21)N1CCN(c2cccc(C(F)(F)F)c2)CC1,31.1% (inactive)
12,Cc1cc(=O)oc2cc(OCC3CC(c4ccccc4Cl)=NO3)ccc12 (stereo not given),65.7% (active)
13,CC(C)N(c1ccccc1)c1ncnc(NCCC(=O)O)c1[N+](=O)[O-],-1.4% (inactive)
14,CCC1CCCCN1CCNC(=O)c1[nH]c(C)c(C(C)=O)c1C (stereo not given),9.6% (inactive)
15,O=C(NCCCCO)C(F)(F)C(F)(F)C(F)(F)C(=O)NCCCCO,-24.7% (inactive)
16,CC1CN(C2CCCCC2)c2nc3c(c(=O)n(C)c(=O)n3C)n2C1 (stereo not given),82.2% (active)
17,CC1(C)CC(O)C(CCC(O)c2ccccc2)C(C)(C)N1 (stereo not given),-1.7% (inactive)
18,O=C(Cn1ccc([N+](=O)[O-])n1)NCc1cccs1,-1.6% (inactive)
19,Cc1ccc(-n2ncc3c2ncn2nc(-c4ccco4)nc32)c(C)c1,0.2% (inactive)
20,O=C(c1ccc(Cl)c(Cl)c1)N1CCCC1,7% (inactive)
21,COc1ccc(NC2CC(=O)N(C)C2=O)cc1 (stereo not given),1.8% (inactive)
